In PubChem BioAssay AID686970 (National Center for Advancing Translational Sciences (NCATS), 2013):
Out of some 360,000 compounds screened, about 6,000 (1.7%) were called active. Inconclusive results (about 8%) are left out. Calls follow the shape of the dose curve; as a rule, active = well fitted cell-killing curve with a large enough effect; inconclusive = small, poorly fitted or top-dose-only effect, or effect the other way; inactive = flat fitted curve, though single readings scatter. The list comes from a sample in which actives are over-represented; it also holds similar structures and randomly drawn compounds. Entries that show only a call come without a potency.
Potency is read from the fitted curve at half-maximal effect.

Assay: qHTS for induction of synthetic lethality in tumor cells producing 2HG: qHTS for the HT-1080-NT fibrosarcoma cell line;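 also: NT is the 2HG producing partner of a matched IDH1 knockdown line; nearly all actives have a fitted effect of over 55% in size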
Conditions: HT-1080-NT fibrosarcoma viability, CellTiter-Glo ATP luminescence, 48 h; series mostly up to 46.1 µM
In short: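 750 cells/well, RPMI + 5% FBS; 2 h settle, compound pin-transfer, 48 h at 37 degrees C. CellTiter-Glo 10 min RT, luminescence. Normalized to DMSO and media-only wells.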
For `C=CCC[C@@H](CCCCC)OC(=O)/C=C/[C@@H](O)[C@H](O)C[C@H](O)CC=C`, the Potency was “inactive”.
For `O=C1COc2ccc(S(=O)(=O)Nc3ccc(OC(F)(F)F)cc3)cc2N1`, the Potency was “inactive”.
For `CCCCCc1c(C)nc(N2CCN(Cc3ccc4c(c3)OCO4)CC2)[nH]c1=O`, the Potency was “inactive”.
For `CCCc1c(C)nc2scc(-c3ccc(Cl)cc3)n2c1=O`, the Potency was “inactive”.
In the case of `COC(=O)C[C@@H]1C=C[C@@H](NC(=O)c2cccnc2)[C@@H](CO)O1`, the Potency is reported as “inactive”.
With `CCCOc1ccc(F)cc1-c1cc(C(=O)Nc2ccc(F)cc2)[nH]n1` the Potency was “inactive”.
With `CCCc1ccc(S(=O)(=O)N2CCN(C(=O)c3cc(C)on3)CC2)cc1` the Potency was “inactive”.
With `CCC(c1nnnn1-c1ccc2c(c1)OCCO2)N1CCN(c2ccc(C(F)(F)F)cn2)CC1` (stereo not given) the Potency was “inactive”.
For `O=[N+]([O-])c1ccccc1NCc1ccccc1Cl`, the Potency was “inactive”.
With `Cc1ccccc1OCCOc1ccc([N+](=O)[O-])cc1/C=N/n1cnnc1` the Potency was 2.31 µM (active).
For `O=C(NCc1cccnc1)c1cc(C2CCCN(C(=O)C3CCCCC3)C2)on1` (stereo not given), the Potency was “inactive”.
With `O=c1oc2ccccc2cc1-c1csc(Nc2ccc(O)cc2)n1` the Potency was 14.6 µM (active).
With `O=C(NOCc1ccccc1)c1cccc([N+](=O)[O-])c1` the Potency was “inactive”.
For `CNc1cncc(-c2cccc(C(=O)N3CCOCC3)c2)n1`, the Potency was “inactive”.
For `O=c1[nH][nH]c2c1[C@H](c1ccc(Cl)cc1)O[C@H](CCc1ccccc1)C2`, the Potency was “inactive”.
For `CCOc1cccc(=O)c2c(C)n(CC3CCCO3)c(C)c12` (stereo not given), the Potency was “inactive”.
For `CCOC(=O)C1CCCN(C(=O)c2ccc(C)c(F)c2)CC1` (stereo not given), the Potency was “inactive”.
With `COc1ccc(-c2ccc(C(=O)NC(C)C)c3occc23)c(C)c1` the Potency was “inactive”.
In the case of `OC[C@@H]1CN(Cc2cccs2)C[C@H](n2cnc3c(NC4CCCC4)ncnc32)O1`, the Potency is reported as “inactive”.
For `COc1ccc(S(=O)(=O)N2CCCCC2c2cc(C(=O)NCc3ccc(F)cc3)no2)cc1` (stereo not given), the Potency was “inactive”.
With `COCCn1c(SCC(=O)Nc2ccc(F)cc2F)nc2c(c1=O)SCC2` the Potency was “inactive”.
In the case of `O=C(CSc1ccccc1)Nc1nnc(/C=C/c2ccccc2)s1`, the Potency is reported as 23.1 µM (active).
In the case of `CCOC(=O)N1CCN(S(=O)(=O)c2ccc(C(=O)Nc3ccc(F)cc3F)cc2)CC1`, the Potency is reported as 1.78 µM (active).
In the case of `O=C(Nc1ccc(F)cc1)C(CCc1ccccc1)N1CCN(CC(=O)N2CCCC2)CC1` (stereo not given), the Potency is reported as “inactive”.
For `O=Nc1c(O)cc(O)c2ccccc12`, the Potency was “inactive”.
With `CCCCc1ccc(S(=O)(=O)NC(=O)C2(C)CCN2C(=O)c2ccccc2)cc1` (stereo not given) the Potency was “inactive”.
With `CC1(C(=O)Nc2ccc3c(c2)OCCO3)CCN1C(=O)Cc1cc(F)ccc1F` (stereo not given) the Potency was “inactive”.
In the case of `CCOC(=O)/C(=N\Nc1ccccc1Cl)N(C)C1CCS(=O)(=O)C1` (stereo not given), the Potency is reported as “inactive”.
For `Oc1ccc(/C=N/N(Cc2ccccc2)c2ccccc2)cc1`, the Potency was 20.6 µM (active).
For `Cn1cccc1/C=N/NC(=O)c1ccc(OC(F)(F)C(F)F)cc1`, the Potency was “inactive”.
For `CC(C)CN1CCC1(C)C(=O)Nc1ccc(OC(F)F)cc1` (stereo not given), the Potency was “inactive”.
For `CCOC(=O)CNC(=O)N1c2ccccc2Sc2ccccc21`, the Potency was “inactive”.
In the case of `O=C(c1ccccc1)N1CCN(c2cc(-c3ccccc3)nc3cc(-c4cccc(Cl)c4)nn23)CC1`, the Potency is reported as “inactive”.
With `CN1C(CC(=O)Nc2ccc(Br)cc2)c2ccccc2CC1(C)C` (stereo not given) the Potency was 18.4 µM (active).
In the case of `CCc1nc2c(OCCOc3ccc(F)cc3)cccn2c1N(C)C(=O)c1ccccc1F`, the Potency is reported as “inactive”.
In the case of `COc1ccc(-c2ccc(Nc3ccc(S(=O)(=O)N4CCCC4)cc3)nn2)cc1OC`, the Potency is reported as 11.2 µM (active).
With `COc1ccc(CC(=O)NC2CCSc3ccccc32)cc1OC` (stereo not given) the Potency was “inactive”.
In the case of `CCOC(=O)c1cc(-c2sc(NC(=O)c3ccccc3)nc2C)n(CCO)n1`, the Potency is reported as “inactive”.
In the case of `Cc1cccc(S(=O)(=O)N(C)C[C@@H]2OCc3cnnn3CCCC(=O)N([C@H](C)CO)C[C@@H]2C)c1`, the Potency is reported as “inactive”.
For `Cc1ccc(S(=O)(=O)N2C[C@H]3n4c(=O)ccc(=O)n4C[C@H](OC(=O)NC4CCCC4)[C@@]3(O)C2)cc1`, the Potency was “inactive”.
For `CC1(C(=O)NCc2ccc3c(c2)OCO3)CCN1C(=O)Cc1cccc2ccccc12` (stereo not given), the Potency was “inactive”.
With `O=C(Cn1c(NCCO)nc2ccccc21)c1ccc(Cl)cc1Cl` the Potency was 20.6 µM (active).
For `CCCN1CCn2c3c(c4cc(Br)ccc42)CCCC31` (stereo not given), the Potency was “inactive”.
For `C=CCOc1cccc(C2C(C(=O)c3ccc(C)o3)=C(O)C(=O)N2CCN2CCOCC2)c1` (stereo not given), the Potency was “inactive”.
With `COc1ccc(Cl)cc1NC(=O)CN(C)C(=O)c1cn(-c2ccccc2)nc1-c1cccs1` the Potency was “inactive”.
In the case of `CCOC(=O)N1CCN(C(=O)C[C@@H]2C[C@@]3(C(=O)OC)CCCCC=C3N(CCC3=CCCCC3)C2=O)CC1`, the Potency is reported as “inactive”.
For `COC(=O)c1ccc(NCc2cc(O)ccc2O)cc1`, the Potency was 16.4 µM (active).
For `CCOC(=O)C1(C)CCCN(C(=O)c2ccc(F)c(Cl)c2)C1` (stereo not given), the Potency was “inactive”.
In the case of `Cc1cc(C)nc(S/C=C/C(=O)c2ccccc2)n1`, the Potency is reported as 5.17 µM (active).
For `CC(C)(C)CC(=O)Nc1nc(C(N)Cc2ccc(C(F)(F)F)cc2)cs1` (stereo not given), the Potency was 16.4 µM (active).
In the case of `COc1ccc(CCNC(=O)Cc2ccc(C)cc2)cc1OC`, the Potency is reported as “inactive”.
With `CCC(c1nc2ccccc2[nH]1)n1c(=O)c(-c2cccs2)nc2ccccc21` (stereo not given) the Potency was “inactive”.
In the case of `CC1CCCCN1CCCNC(=O)Cn1ncc2c([nH]c3ccccc32)c1=O` (stereo not given), the Potency is reported as “inactive”.
In the case of `O=C(NCc1ccccc1)C1CNCC(C(=O)NCc2ccccc2)C1` (stereo not given), the Potency is reported as “inactive”.
With `O=C(NCC(O)c1nc2ccccc2[nH]1)c1ccc(Br)cc1` (stereo not given) the Potency was “inactive”.
For `COc1ccc(-c2cc3c(c4c2ccn4C)C2CCC3C2)cn1` (stereo not given), the Potency was “inactive”.
For `CCOc1ccc(CCN2C(=O)C(=O)N([C@@H](CC(C)C)CN3CCC[C@H]3CN3C(=O)C(=O)NC[C@@H]3Cc3ccccc3)C[C@@H]2CC(C)C)cc1`, the Potency was “inactive”.
In the case of `CC1(C)OC(=O)C2=C(C[C@@H](C3CCCCC3)O[C@@H]2c2ccc(Cl)cc2)O1`, the Potency is reported as “inactive”.
With `N#Cc1cccc(NC(=O)c2cc(C3CCCCN3C(=O)CCc3ccccc3)on2)c1` (stereo not given) the Potency was “inactive”.
With `Cc1cc(Cl)ccc1-c1nc(NCCN(C)C)nc2ccsc12` the Potency was 20.6 µM (active).
In the case of `CS(=O)(=O)Nc1cccc(-c2cn3ccccc3n2)c1`, the Potency is reported as “inactive”.
For `Fc1cccc(Cc2c(-c3ccc(Cl)cc3)nc3ccc(Cl)cn23)c1`, the Potency was “inactive”.
In the case of `O=C(COC(=O)c1cncc(Br)c1)Nc1ccc(S(=O)(=O)N2CCOCC2)cc1`, the Potency is reported as “inactive”.
With `c1cc(-c2ccc3[nH]ccc3c2)n2ccnc2c1` the Potency was “inactive”.
With `CCC1CCCCN1CCCNC(=O)C1CCC(Cn2c(=O)[nH]c3ccccc3c2=O)CC1` (stereo not given) the Potency was “inactive”.
With `Cc1cc(C)c(S(=O)(=O)NN=C2c3ccccc3[C@H]3Cc4csc[n+]4[C@@H]23)c(C)c1` the Potency was “inactive”.
For `CCCCN1C(=O)C(CC(=O)NCc2cccs2)CC(C(=O)N2CCCCCC2)=C1C` (stereo not given), the Potency was “inactive”.
For `CC1(C(=O)NS(=O)(=O)c2cccc(F)c2)CCN1C(=O)Cc1cc(F)ccc1F` (stereo not given), the Potency was “inactive”.
With `CC1C(=O)N(Cc2cn(CC3CCCCC3)nn2)CCS(=O)(=O)N1Cc1ccc(-c2cccc(N(C)C)c2)cc1` (stereo not given) the Potency was “inactive”.
With `N#Cc1c(NC(=O)CCCl)sc2c1CCCCC2` the Potency was 23.1 µM (active).
In the case of `CCOC(=O)[C@H]1Nc2ccc(Cl)cc2[C@@H]2[C@H]1C1CC(c3ccccc31)N2C(=O)OCc1ccccc1` (stereo not given in full), the Potency is reported as “inactive”.
With `CN(C)C(=O)COC(=O)c1cccc(S(=O)(=O)N2CC3(C)CC2CC(C)(C)C3)c1` (stereo not given) the Potency was “inactive”.
For `CCN1/C(=C/C(=S)Nc2ccccc2)Sc2ccccc21`, the Potency was 6.51 µM (active).
In the case of `CC(C)c1cc(CN2CCOCC2)cc(C(C)C)c1O`, the Potency is reported as “inactive”.
In the case of `c1ccc(CNCc2ccc(CNCc3ccccc3)cc2)cc1`, the Potency is reported as “inactive”.
For `CC(=O)Nc1ccc2nc(NC(=O)CS(=O)(=O)c3ccc(F)cc3)sc2c1`, the Potency was “inactive”.
With `Cc1ccc(S(=O)(=O)N2CCN(c3ncnc4ccccc34)CC2)cc1` the Potency was “inactive”.
In the case of `CCCCc1c(-c2ccc(Br)cc2)ncn1CCc1ccccc1OC`, the Potency is reported as 9.2 µM (active).
With `COc1ccc(NS(=O)(=O)c2ccc(C(=O)Nc3c(C)n(C)n(-c4ccccc4)c3=O)cc2)cc1` the Potency was “inactive”.
In the case of `COc1ccc(/C=C2/CCCc3ccccc3C2=O)cc1`, the Potency is reported as 8.2 µM (active).
In the case of `Cc1ccc(Cc2c(-c3ccccc3)nc3ccc(Cl)cn23)cc1`, the Potency is reported as “inactive”.
In the case of `CC1=C(C(=O)N2CCOCC2)CC(CC(=O)NCC2CCCCC2)C(=O)N1Cc1ccc(F)cc1` (stereo not given), the Potency is reported as “inactive”.
For `Clc1cc(-c2ccc(/C=N/n3cnnc3)o2)ccc1Br`, the Potency was “inactive”.
For `COC(=O)Cn1cc(/C=C/[N+](=O)[O-])c2ccccc21`, the Potency was 18.4 µM (active).
For `Cc1ccc(-c2ccc(CN3C(C)C(=O)N(Cc4cn(CCC5OCCCO5)nn4)CCS3(=O)=O)cc2)cc1` (stereo not given), the Potency was “inactive”.
With `O=c1[nH]c2ccccc2n1C1CCN(CCOc2ccccc2)CC1` the Potency was “inactive”.
With `COc1ccc(CNC(=O)C2CCCC2)cc1` the Potency was “inactive”.
With `COc1cc(C=NC2CCCCC2)ccc1O` the Potency was “inactive”.
For `CCS(=O)(=O)Nc1ccc(C2=NN(C(C)=O)C(c3cccs3)C2)cc1` (stereo not given), the Potency was 23.1 µM (active).
For `COc1ccc(S(=O)(=O)N[C@@H]2C=C[C@@H](CC(=O)N3CCc4ccccc4C3)O[C@@H]2CO)cc1`, the Potency was “inactive”.
With `Cc1ccc(-c2nc3ccccn3c2Nc2ccc(F)cc2)o1` the Potency was “inactive”.
For `COc1ccc(C(O)c2nc(-c3ccc4c(c3)OCO4)cs2)cc1` (stereo not given), the Potency was “inactive”.
In the case of `COc1ccc2c(CC(=O)N3CCc4cc(OC)c(OC)cc4C3)coc2c1`, the Potency is reported as “inactive”.
For `CCC(=O)N1Cc2cc(C(=O)NCc3cccc(F)c3)nc(-c3cccc(C4=CCCC4)c3)c2[C@H]1CCO`, the Potency was “inactive”.
For `CC(=O)NN=C(C)c1ccc(NC(=O)C2CC2)cc1`, the Potency was “inactive”.
In the case of `COc1ccc(NC(=O)c2c(C)oc3c2CCCC3)cc1`, the Potency is reported as “inactive”.
For `FC(F)(F)c1ccccc1Cc1c(-c2ccccc2)nc2c3ccccc3ccn12`, the Potency was “inactive”.
For `Cc1cccc(NC(=O)c2nc(S(=O)(=O)Cc3ccccc3)ncc2Cl)c1`, the Potency was 6.51 µM (active).
In the case of `COc1cccc(/C=C2\SC(=S)N(CCCC(=O)N3CCOCC3)C2=O)c1`, the Potency is reported as “inactive”.
For `O=S(=O)(Nc1ccc(O)c2ccccc12)c1ccc(OC(F)(F)F)cc1`, the Potency was 23.1 µM (active).
